# Screens deposited in PubChem by National Center for Advancing Translational Sciences (NCATS).
# RECQ1 inh-1: RECQ1 (human) helicase inhibition; P46063; Potency, µM (highest dose often 57.3 µM), without a hit: at the top dose activity, negative = inhibition, most hits filed as inhibitors; RECQ1 DNA unwinding, red fluorescence kinetic read; actives 0.54% (n = 240,000);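 note: plate controls were vehicle for no effect and no enzyme for full effect; nearly all actives have a fitted effect of over 30% in size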
#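 50 nM RECQ1T1 preincubated 15 min with compound in Tris pH 8.0 buffer with MgCl2, DTT, Tween-20 and 2.5 ug/ml poly(dI-dC); started with 200 nM TAMRA/BHQ-2 forked duplex and 2 mM ATP. Unwinding read as fluorescence (525/598 nm), two reads 2 h apart.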
# TR SRC2 fluor cs: alters Texas Red total fluorescence, flagging assay interference. TRb/SRC2 Texas Red total fluorescence interference. Potency, µM (highest dose often 106 µM), inactives show at the highest dose fluorescence change, negative = quenching. actives 0.29% (n = 280,000); active = well fitted curve in either direction with a large enough effect; inconclusive = small, poorly fitted or top-dose-only effect
#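 Flags fluorescent or light-absorbing compounds by total fluorescence, S + 2P, at 555 nm excitation and 632 nm emission. Mixture: 20 nM Texas Red SRC2 peptide, 0.6 uM human TRb LBD, 1 uM T3, 5% DMSO; compound exposure 5 h at ambient temperature.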
# TRb SRC2 PPI: inhibitors of human thyroid hormone receptor beta-SRC2 interaction | Potency, µM (titrated, usually from 106 µM), for inactives: at the top dose activity change, negative = inhibition, most hits filed as inhibitors | TRbeta-SRC2 peptide binding, fluorescence polarization; receptor liganded with 1 µM T3 | P10828 | actives 0.065% (n = 280,000);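 note: plate controls were bound peptide for no effect and peptide without receptor for full effect; nearly all actives have a fitted effect of over 50% in size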
#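 Fluorescence polarization of 20 nM Texas Red SRC2 peptide with 0.6 uM human TRb ligand-binding domain, in Tris buffer with 1uM T3 and 5% DMSO. Incubated 5 hr ambient; normalized to unbound and bound controls.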
# BLM helicase inh: blocks DNA unwinding by human BLM helicase; AID 2528; actives 0.2% (n = 350,000); Potency, µM (highest dose often 56.1 µM), without a hit: top-dose activity change, negative = inhibition, usual class: inhibitors; recombinant BLM DNA unwinding, fluorescence dequenching;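 note: plate controls were vehicle for no effect and no enzyme for full effect; nearly all actives have a fitted effect of over 35% in size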
# RECQ1 inh conf: confirmation of human RECQ1 helicase inhibitors | shares compounds with RECQ1 inh-1 | RECQ1 helicase DNA unwinding, fluorescence | Potency, µM (doses to about 229 µM), for inactives: at the top dose activity change, negative = inhibition, actives largely listed as inhibitors | actives 28% (n = 610); note: nearly all actives have a fitted effect of over 45% in size
# RECQ1 ADP FP: ADP displacement flagged in RECQ1 inhibitor counter-screen; shares compounds with RECQ1 inh-1; actives 27% (n = 530); Potency, µM (titrated, usually from 228 µM), without a hit: at the top dose activity change, negative = inhibition, actives largely listed as inhibitors; ADP fluorescence polarization displacement counterscreen; AID 2711; note: nearly all actives have a fitted effect of over 45% in size
# RECQ1 inh-2: confirmation of human RECQ1 helicase inhibitors | shares compounds with RECQ1 inh-1 | recombinant RECQ1 DNA unwinding, red fluorescence | Potency, µM (doses to about 119 µM), without a hit: top-dose activity, negative = inhibition, actives largely listed as inhibitors | actives 15% (n = 1,100); note: nearly all actives have a fitted effect of over 50% in size
# The depositor's hits bear a star; i = inactive; ? = inconclusive; . = no result shown; ! = repeats disagree; [ ] = remark or other dose. Only some compounds are listed: those with a hit (about 0.64% of all), similar ones and a draw of the others. Unless noted, calls come from the whole dose curve; as a rule, active = well fitted curve in the direction sought with a large enough effect; inconclusive = small, poorly fitted or top-dose-only effect, or another doubt; inactive = no such curve, though single readings can be large; an effect the other way counts as inactive or inconclusive. Unless noted, % is set by controls: 0 for no effect and ±100 for the full control effect; potency is the fitted concentration of half-maximal effect.
SMILES,RECQ1 inh-1,TR SRC2 fluor cs,TRb SRC2 PPI,BLM helicase inh,RECQ1 inh-2,others
Cc1ccc(-c2nc3ncccc3o2)cc1NC(=O)COc1ccc(C(C)C)cc1,.,1%,2%,-15%,.,
CCCCOc1ccccc1C(=O)N(Cc1sccc1C)C1CCS(=O)(=O)C1 (centres undefined),.,-6%,-8%,-2%,.,
N/C(=N\NC(=O)c1ccccc1Cl)c1cc2ccccc2oc1=O,28µM*,-1%,-10%,-7%,-6%,
COc1ccc(NC(=O)NNS(=O)(=O)c2cc(C)ccc2C)cc1OC,.,.,.,-1%,.,
Cc1nc2ccc(-c3nc4ccc(N)cc4[nH]3)cc2[nH]1,-8%,-5%[53 µM],7%[53 µM],-18%,.,
Cc1ccc(OCC(=O)N(Cc2ccco2)Cc2ccco2)cc1,.,0%,-12%,-2%,.,
Cc1ccc(C)n1-c1sc2c(c1C(=O)O)CCCC2,13µM*,-1%,-2%,-18%,8.9µM*,RECQ1 inh conf=56µM*;RECQ1 ADP FP=?
COc1ccc(Nc2cc(C(=O)NCCCN3CCN(c4ccc(OC)cc4)CC3)c3ccccc3n2)cc1,.,-1%,-8%,-10%,.,
COc1cccc(CNC(=O)C2CCCN(c3ncnc4onc(-c5ccc(F)cc5)c34)C2)c1 (centres undefined),.,0%,-2%,-5%,.,
COc1ccc(-n2nnnc2SCC(=O)c2ccc(O)c(O)c2)cc1,13µM*,-2%,5%,1%,7.1µM*,
CN(C)c1ccc(C(=C2C=CC(=[N+](C)C)C=C2)c2c(O)c(S(=O)(=O)[O-])cc3cc(S(=O)(=O)O)ccc23)cc1,.,?,9%,-16%,.,
C=C[C@H]1CN2CC[C@@H]1C[C@H]2[C@@H](O)c1ccnc2ccc(OC)cc12,-6%[25.9 µM],.,-2%,6%,.,
COC(=O)C1=CO[C@@H](C)[C@@H]2CN3CCc4c([nH]c5ccccc45)[C@@H]3C[C@H]12,20%,16%,-2%,-20%,.,
O=C(O)c1cc(-c2ccco2)nn1-c1cccc(Cl)c1,25µM*,2%,6%,44%,?,
CCc1ccc(-n2c(SCC(=O)N3Cc4ccccc4CC3C(=O)O)nnc2-c2ccncc2)cc1 (centres undefined),i,2%,-2%,0%,.,RECQ1 inh conf=20%;RECQ1 ADP FP=-6%
CCCCC1=CC2=C(c3ccco3)C(=O)C(C)(OC(=O)c3ccc(OC)cc3)C(=O)C2=CN1Cc1ccco1 (centres undefined),6.3µM*!,?,-1%[11.2 µM],?,-9%,
CC(C)(C)C1CCc2c(sc(NC(=O)c3cc4ccccc4c(=O)o3)c2C(N)=O)C1 (centres undefined),.,1%,4%,-5%,.,
Cc1ccc(C)c(-n2c(SCC(=O)NC(C(=O)O)C(C)C)nnc2-c2cccc(Cl)c2)c1 (centres undefined),0%,-3%,-3%,-1%,.,RECQ1 inh conf=13%;RECQ1 ADP FP=10%
CC(C)=C1C(=O)NN(c2cccc(Cl)c2)C1=O,?,-8%,2%,1%,.,
O=c1cc(N2CCOCC2)oc2c(-c3ccccc3)cccc12,-2%,-3%,-4%,-12%,.,
COc1ccccc1NC(=O)CC(C)=O,.,-3%[201 µM],-1%[201 µM],.,.,
O=C(O)c1ccc(COc2ccccc2/C=C2\NC(=O)N(Cc3ccc(F)cc3)C2=O)cc1,-2%,1%,8%,-9%,.,
CCc1ccc(C(=O)c2cn(CC(=O)Nc3ccc(OC)cc3)c3cc4c(cc3c2=O)OCO4)cc1,.,-1%,-2%,-11%,.,
O=C1NN(c2cccc(Br)c2)C(=O)/C1=C/c1ccc(-c2cc([N+](=O)[O-])ccc2O)o1,20µM*,-6%,-1%,-17%,.,RECQ1 inh conf=63µM*
Cc1ccc(O)c(N=Cc2cc(Cc3ccccc3)cc([N+](=O)[O-])c2O)c1,13µM*,-17%,-6%,-22%,?,RECQ1 inh conf=56µM*;RECQ1 ADP FP=45µM*
SMILES,RECQ1 inh-1,TR SRC2 fluor cs,TRb SRC2 PPI,BLM helicase inh,RECQ1 inh-2,others
Cc1cc(C(=O)COC(=O)CNC(=O)c2ccco2)c(C)n1Cc1ccco1,?,-3%,0%,-17%,-6%,
Nc1cc(=O)[nH]c(SCC(=O)N2N=C(c3ccc(Cl)cc3)CC2c2ccco2)n1 (centres undefined),?,-3%,3%,-3%,-49%,
C[Si]1(C)O[Si](C)(C)O[Si](C)(C)O1,.,0%[201 µM],7%[201 µM],.,.,
CC1(C)C(=O)N(Br)C(=O)N1Cl,.,-2%[201 µM],1%[201 µM],.,.,
Cc1cc(O)c2c(c1O)C(=O)c1c(O)cc(C)c(O)c1C2=O,8%,11%,-6%,-1%,.,
Cc1nn(CC(=O)NC2C(=O)N3C(C(=O)O)=C(CSc4nnnn4C)CSC23)cc1Br (centres undefined),-8%,-10%,0%,4%,.,RECQ1 inh conf=1%;RECQ1 ADP FP=?
CCCS(=O)(=O)c1nc(S(=O)(=O)c2ccc(C)cc2)c(NC)s1,.,-3%,3%,0%,.,
CC(=O)Nc1nonc1NC(C)=O,-8%,-2%,1%,2%,.,
O=C(O)CSc1nnc(Cc2ccccc2)n1-c1ccccc1,-2%,0%,-9%,-1%,.,
NS(=O)(=O)c1ccc(NC(=O)Cn2nc(C(=O)O)c3ccccc3c2=O)cc1,.,.,.,1%,.,
COc1ccccc1NC(=O)c1cc2c(=O)oc3ccc(C)cc3c2s1,.,-4%,0%,-3%,.,
O=C(O)C(c1ccccc1)N1C(=O)/C(=C\c2ccc(O)c(O)c2)SC1=S (centres undefined),.,.,.,7%,.,
O=C(COc1ccc2c(c1)CCC2)N1CCN(c2cccc(C(F)(F)F)c2)CC1,35µM*,1%[53 µM],-5%[53 µM],-6%,-14%,
Cc1cc2cc(C(c3nnnn3Cc3ccccc3)N3CCc4ccccc43)c(=O)[nH]c2cc1C (centres undefined),-3%,0%,-22%,-7%,.,
Cc1ccc(C(C)(C)c2ccc(C)cc2)cc1,.,.,.,-6%,.,
Cc1ccc(NC(=O)CN2C(=O)S/C(=C/c3ccc(O)c([N+](=O)[O-])c3)C2=O)cc1C,?,?,12%,25µM*,22µM*,
Oc1ccc(N=Cc2ccc(-c3cccs3)s2)cc1,6.3µM*,9%,32µM*,?,.,RECQ1 inh conf=10%[114 µM];RECQ1 ADP FP=50µM*
CCCCc1ccc(-n2nc3cc(Cl)c(NC(=O)c4ccc(OC)cc4)cc3n2)cc1,.,-5%,2%,-1%,.,
